# Reference: PubChem BioAssay (NCATS)
# Records with an inconclusive call do not appear. A call without a number means that no potency is given here. Values without a mark were called inactive. Active and inactive are the calls of the source. The call rests on the fitted dose curve; in most records, active means well fitted curve in the direction sought with a large enough effect; inconclusive means small, poorly fitted or top-dose-only effect, or another doubt; inactive means no such curve, though single readings can be large; an effect the other way counts as inactive or inconclusive.
# Experiments:
# [1] = Tertiary RLuc qRT-PCR qHTS assay for Zika virus inhibitors (AID 1347169); conditions: infected Vero cells, reporter luminescence, 48-72 h; series mostly up to 45.9 µM; further: nearly all actives have a fitted effect of over 55% in size; further: potency means the concentration at half of the fitted maximal effect; on activity change, negative = inhibition: top concentration of the series differs between compounds
# In short: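 Orthogonal cell-based readout: luminescence measured 1-1.5 hrs after adding live-cell Renilla substrate to Vero cells that had been infected with ZIKV-RLuc (MOI 1-2) post-compound, incubated 48-72 hrs at 37 degrees C.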
# [2] = OV-KATE Cancer Cell Toxicity qHTS against the NCATS CANVASS Library (AID 1347345); conditions: OV-KATE cells viability, CellTiter-Glo luminescence, 72 h; series mostly up to 76 µM
# In short: (§1)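 Step one: seed 1000 cells per well. Step two: incubate 4 h. Step three: add test compounds in 11 concentrations. Step four: culture 72 h, then add CellTiter-Glo and record luminescence after 15min.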
# [3] = HPAF-II Cancer Cell Toxicity qHTS against the NCATS CANVASS Library (AID 1347346); conditions: HPAF-II viability, CellTiter-Glo ATP luminescence, 72 h; series mostly up to 76 µM; further: nearly all actives have a fitted effect of over 55% in size
# In short: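 HPAF-II cells at 1000 cells/well were treated with an 11-point concentration series for 72 hours at 37 degrees C. Viability read by CellTiter-Glo luminescence.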
# [4] = UWB1.289 Cancer Cell Toxicity qHTS against the NCATS CANVASS Library (AID 1347347); conditions: UWB1.289 viability, CellTiter-Glo luminescence, 72 h; series mostly up to 76 µM; further: nearly all actives have a fitted effect of over 60% in size
# In short: as §1
# [5] = OV-SAHO Cancer Cell Toxicity qHTS against the NCATS CANVASS Library (AID 1347348); conditions: OV-SAHO viability, CellTiter-Glo luminescence, 72 h; series mostly up to 76 µM; further: nearly all actives have a fitted effect of over 55% in size
# In short: as §1
# [6] = Panc-1005 Cancer Cell Toxicity qHTS against the NCATS CANVASS Library (AID 1347349); conditions: Panc-1005 viability, CellTiter-Glo luminescence, 72 h; series mostly up to 76 µM; further: nearly all actives have a fitted effect of over 60% in size
# In short: as §1
# [7] = SW1088 Cancer Cell Toxicity qHTS against the NCATS CANVASS Library (AID 1347350); conditions: SW1088 viability, CellTiter-Glo luminescence, 72 h; series mostly up to 76 µM; further: nearly all actives have a fitted effect of over 75% in size
# In short: as §1
# [8] = U-118MG Cancer Cell Toxicity qHTS against the NCATS CANVASS Library (AID 1347351); conditions: U-118MG viability, CellTiter-Glo luminescence, 72 h; series mostly up to 76 µM
# In short: as §1
# [9] = COV-362 Cancer Cell Toxicity qHTS against the NCATS CANVASS Library (AID 1347352); conditions: COV-362 viability, CellTiter-Glo luminescence, 72 h; series mostly up to 76 µM
# In short: (§2)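 Cells at 1000/well were given compound 4 h after plating in an 11-point series. Viability was read by CellTiter-Glo luminescence after 72 h at 37 degrees C.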
# [10] = A2780 Cisplatin Sensitive Ovarian Cancer Cell Toxicity qHTS against the NCATS CANVASS Library (AID 1347353); conditions: A2780 ovarian cancer viability, ATPLite luminescence, 72 h; at 91.4 µM (top of the series) unless noted; further: nearly all actives have a fitted effect of over 60% in size
# In short: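 A2780 cells, 750/well, settled 4 h at 37 °C, then treated with an 11-point compound series for 72 h. Viability was read as ATPLite luminescence after 10 min at room temperature, with bortezomib as control.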
# [11] = UWB1.289-WTBRCA1 Cancer Cell Toxicity qHTS against the NCATS CANVASS Library (AID 1347354); conditions: UWB1.289-WTBRCA1 viability, CellTiter-Glo luminescence, 72 h; series mostly up to 76 µM
# In short: as §2
# [12] = HEK-293 Cancer Cell Toxicity qHTS against the NCATS CANVASS Library (AID 1347355); conditions: HEK-293 viability, CellTiter-Glo luminescence, 72 h; series mostly up to 91.4 µM; further: nearly all actives have a fitted effect of over 65% in size
# In short: as §2
# [13] = HPAF-II 24hr Apoptosis Induction qHTS against the NCATS CANVASS Library (AID 1347356); conditions: HPAF-II caspase-3/7 Caspase-Glo luminescence; series mostly up to 91.4 µM
# In short: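 HPAF-II cells (500/well) exposed to compounds in 11-point series for 24 h at 37 degrees C; caspase-3/7 activity read by Caspase-Glo luminescence after 15 min at room temperature. Doxorubicin titration as control.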
# [14] = HEK293 18hr Apoptosis Induction qHTS against the NCATS CANVASS Library (AID 1347357); conditions: HEK293 caspase-3/7 Caspase-Glo luminescence; series mostly up to 91.4 µM
# In short: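 Caspase-Glo 3/7 luminescence (15 min, room temperature) measured apoptosis after an 18-hour, 37 degrees C exposure of HEK293 cells (500 cells/well) to compounds in 11 points.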
# [15] = HPAF-II 12hr Apoptosis Induction qHTS against the NCATS CANVASS Library (AID 1347358); conditions: HPAF-II caspase-3/7 Caspase-Glo luminescence; series mostly up to 91.4 µM
# In short: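 HPAF-II cells, 500/well in DMEM + 10% FBS, exposed 12 hours at 37 degrees C to compound (11-point). Caspase-Glo 3/7 added for 15 min at room temperature; luminescence reflects caspase-3/7 activity.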
# [16] = HEK293 24hr Apoptosis Induction qHTS against the NCATS CANVASS Library (AID 1347359); conditions: HEK293 caspase-3/7 activation, Caspase-Glo luminescence; series mostly up to 91.4 µM
# In short: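 HEK293 cells, 500 per well, exposed to an 11-point compound series for 24 hours at 37 degrees C. Caspase 3/7 activity read by Caspase-Glo luminescence (DEVD substrate) after 15 min at room temperature.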
# [17] = HPAF-II 18hr Apoptosis Induction qHTS against the NCATS CANVASS Library (AID 1347360); conditions: HPAF-II caspase-3/7 luminescence; series mostly up to 91.4 µM
# In short: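 Caspase-3/7 activation was measured with luminescent Caspase-Glo 3/7 reagent (15 min, RT) in HPAF-II cancer cells (500 cells/well). Before detection, cells had been treated for 18 h at 37 C with compounds (11 points).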
# [18] = HEK293 12hr Apoptosis Induction qHTS against the NCATS CANVASS Library (AID 1347361); conditions: HEK293 caspase-3/7 Caspase-Glo luminescence; series mostly up to 91.4 µM
# In short: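 HEK293 cells (500/well, DMEM + 10% FBS) were exposed to natural products across an 11-point series for 12 hours at 37 degrees C. Caspase-3/7 activity was then measured with DEVD luciferase luminescence after 15 min at room temperature.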
# [19] = Vero cells viability qHTS for Zika virus inhibitors (AID 1347167); conditions: cytotoxicity counter-screen (Zika); series mostly up to 45.9 µM
# In short: (§3)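 Cells seeded at 2.5 x 10^5 cells/mL in DMEM with 4% FBS and attached overnight at 37 degrees C, then exposed to compound for 24 to 48 hours. Viability read as ATP content by CellTiter Glo luminescence.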
# [20] = HepG2 cells viability qHTS for Zika virus inhibitors (AID 1347168); conditions: Zika counter-screen; series mostly up to 45.9 µM
# In short: as §3
smiles,measurement,setting,value
Oc1cc(Cl)c(Cl)cc1Cl,"activity change, negative = inhibition",[1],-13.8% [at 5.25 µM]
O=C1C[C@@H]2OCC=C3CN4CC[C@]56c7ccccc7N1[C@H]5[C@H]2[C@H]3C[C@H]46,outcome,[2],inactive
same,outcome,[3],inactive
same,outcome,[4],inactive
same,outcome,[5],inactive
same,outcome,[6],inactive
same,outcome,[7],inactive
same,outcome,[8],inactive
same,outcome,[9],inactive
same,outcome,[10],inactive
same,outcome,[11],inactive
same,outcome,[12],inactive
same,outcome,[13],inactive
same,outcome,[14],inactive
same,outcome,[15],inactive
same,outcome,[16],inactive
same,outcome,[17],inactive
same,outcome,[18],inactive
CCCCCOc1cc2c(cc1-c1cc(/C=C/C(=O)O)ccc1O)C(C)(C)CCC2(C)C,outcome,[19],inactive
same,outcome,[20],inactive
C[C@@H]1[C@@H]2Cc3ccc(O)cc3[C@@]1(C)CCN2CC1CC1,outcome,[19],inactive
same,outcome,[20],inactive
same,Potency,[1],inactive
CC[C@H](C)[C@H]1O[C@]2(C=C[C@@H]1C)C[C@@H]1C[C@@H](C/C=C(\C)[C@@H](O[C@H]3C[C@H](OC)[C@@H](O[C@H]4C[C@H](OC)[C@@H](O)[C@H](C)O4)[C@H](C)O3)[C@@H](C)/C=C/C=C3\CO[C@@H]4[C@H](O)C(C)=C[C@@H](C(=O)O1)[C@]34O)O2,outcome,[19],inactive
same,outcome,[20],inactive
same,Potency,[1],20.8 µM (active)
O=C1OC2(c3cc(Br)c(O)cc3Oc3c2cc(Br)c(O)[c]3[Hg])c2ccccc21 (stereo not drawn),"activity change, negative = inhibition",[1],-7.05% [at 0.566 µM]
COc1ccc2[nH]cc(CCN)c2c1,outcome,[2],inactive
same,outcome,[3],inactive
same,outcome,[4],inactive
same,outcome,[5],inactive
same,outcome,[6],inactive
same,outcome,[7],inactive
same,outcome,[8],inactive
same,outcome,[9],inactive
same,outcome,[10],inactive [at 46.1 µM]
same,outcome,[11],inactive
same,outcome,[12],inactive
same,outcome,[13],inactive
same,outcome,[14],inactive
same,outcome,[15],inactive
same,outcome,[16],inactive
same,outcome,[17],inactive
same,outcome,[18],inactive
O=c1ccc2[nH]cc(C3=CCNCC3)c2[nH]1,outcome,[19],inactive
same,outcome,[20],inactive
same,Potency,[1],inactive
C[C@@]1(C(=O)O)CC[C@]2(C)CC[C@]3(C)C4=CC(=O)c5cc(O)c(O)cc5[C@]4(C)CC[C@@]3(C)[C@@H]2C1,outcome,[19],inactive
same,outcome,[20],inactive
same,Potency,[1],inactive
COc1c(C(C)C)cc2c(c1O)[C@@]1(C(=O)O)CCCC(C)(C)C1CC2 (stereo partly drawn),Potency,[1],inactive
CCN1CC2(COC)C3[C@@H](OC)C4C1C3(C1C[C@]3(O)[C@H](OC(=O)c5ccccc5)C1[C@]4(OC(C)=O)[C@@H](O)[C@@H]3OC)[C@H](OC)C[C@H]2O (stereo partly drawn),Potency,[1],inactive
COC(=O)C1(C)CCC(O)C2(C)c3cc(O)c(C(C)C)cc3C(O)C(OC(C)=O)C12 (stereo not drawn),Potency,[1],inactive
